Source: PubChem BioAssay AID898 (University of Pittsburgh Molecular Library Screening Center, 2007)
The whole screen tested about 140,000 compounds, of which about 220 (0.16%) were called active. Cut-off read from the data, not from the text of the source: active = inhibition above about 50%; inactive = the rest. The entries come from a sample that favours actives as a whole.

Tested on: YopH tyrosine phosphatase [Yersinia enterocolitica]
Test: YopH tyrosine phosphatase inhibitors, primary screen, biochemical, fluorescence Ex485/Em525 (AID 898)
Details: stronger effect = higher value, concentration not given here

| Structure (SMILES) | inhibition |
| --- | --- |
| NC1=NC(=O)S/C1=C\c1ccc(O)cc1 | -36.5% (inactive) |
| CCCCC(CC(C)O)c1n[nH]c(=S)n1-c1ccccc1 (stereo not drawn) | -33.5% (inactive) |
| Cc1ccccc1-n1nc(C)c2c1N=C1C(Cl)=CC(Cl)=CN1C2c1ccc(C(=O)O)cc1 (stereo not drawn) | -22.9% (inactive) |
| O=C(CSc1nc2ccccc2[nH]1)Nc1nc(-c2ccccc2)c(-c2ccccc2)o1 | -23.6% (inactive) |
| Cc1ccc(NC(=O)Cn2cccc2C2=NC(c3ccccc3)CO2)c(C)c1 (stereo not drawn) | -4.93% (inactive) |
| O=S(=O)(ON(c1ccccc1)S(=O)(=O)c1ccccc1)c1ccccc1 | -36.9% (inactive) |
| Cn1cnc(C(F)(F)F)c1-c1ccc([N+](=O)[O-])cc1 | -26.6% (inactive) |
| CC1CCN(C2=NC(=O)/C(=C/c3cn[nH]c3-c3ccccc3)S2)CC1 | -21.6% (inactive) |
| CCCCOc1ccc(NC(=O)[C@@H]2CCCN2C(=O)C2CCN(S(=O)(=O)c3ccc(C)cc3)CC2)cc1 | -8.82% (inactive) |
| CCN(CC(=O)NC1CCS(=O)(=O)C1)S(=O)(=O)c1ccccc1 (stereo not drawn) | -27.4% (inactive) |
| CC(=O)c1ccc(N2CCN(C(=O)c3ccc4nc[nH]c4c3)CC2)cc1 | -23.5% (inactive) |
| CC(C)(C)c1ccc(NC(=O)COC(=O)CCc2nc3ccccc3c(=O)[nH]2)cc1 | -15.2% (inactive) |
| CCOC(=O)c1c(/N=C/c2cc(C)ccc2O)sc2c1CCC2 | -9.28% (inactive) |
| COCCCNC(=O)Cn1cc(/C=C(\C#N)C(=O)N2CCN(c3ccccc3)CC2)c2ccccc21 | -25.6% (inactive) |
| CC1(c2ccccc2)CC(C)(C)N(C(=O)c2cc([N+](=O)[O-])cc([N+](=O)[O-])c2)c2ccccc21 (stereo not drawn) | -29.6% (inactive) |
| CCOc1ncccc1C(=O)N(C)CC(=O)Nc1ccc(F)cc1 | -16.5% (inactive) |
| CC(=O)c1c(C)[nH]c(C(=O)OCC(=O)Nc2sc3c(c2C#N)CCCC3)c1C | -24.9% (inactive) |
| CN1CCN(c2ccc(S(=O)(=O)N3CCCCC3)cc2NC(=O)Cc2ccccc2F)CC1 | -23.6% (inactive) |
| CCCNC(=O)OC[C@H]1O[C@H](CCO/N=C/[C@@H](NS(=O)(=O)c2ccc(C)cc2)[C@H](C)/C=C/CC(=O)OC)C=C[C@@H]1Oc1ccc(OC)cc1 | -21.3% (inactive) |
| O=C(/C=C/NCc1ccc(F)cc1)c1ccccc1 | -30.4% (inactive) |
| CCN(CC)CCn1c(/N=C/c2cc(Br)ccc2O)nc2ccccc21 | -20.7% (inactive) |
| CCCc1nc(SCC(=O)Nc2ccc(S(=O)(=O)N(C)C)cc2)c2ccccc2n1 | -25.4% (inactive) |

| Structure (SMILES) | inhibition |
| --- | --- |
| CC(C)Cc1nn2c(=O)cc(O)nc2s1 | -35.6% (inactive) |
| Cc1ccc(/C=C/C(=O)Nc2cc(S(=O)(=O)N3CCCCCC3)ccc2OCC(F)(F)F)o1 | 7.49% (inactive) |
| O=C(CN1C(=O)/C(=C\c2ccc(C(F)(F)F)cc2)Sc2ccccc21)NCc1ccco1 | -14.7% (inactive) |
| CCCCNC(=O)C1CCC(CNS(=O)(=O)c2ccc(NC(C)=O)cc2)CC1 (stereo not drawn) | -25.8% (inactive) |
| COc1ccc(CNC(=O)CCCn2nc(C)c([N+](=O)[O-])c2C)cc1 | -22.1% (inactive) |
| Cc1ccc(S(=O)(=O)Nc2nc(C)cc(N/N=C/c3ccc(O)cc3)n2)cc1 | -24.5% (inactive) |
| Cc1ccc(-c2cc(C(=O)N/N=C/C=C/c3ccccc3)n[nH]2)o1 | -23% (inactive) |
| COC(=O)C1=NNC2(c3ccc(C)cc3)C(=O)N(c3cccc(C)c3C)C(=O)C12 (stereo not drawn) | -28.4% (inactive) |
| O=c1cc(-c2ccccc2)[nH]c2cc(F)ccc12 | -25.5% (inactive) |
| COc1ccc(NC(=O)c2sc(N3CCOCC3)nc2-c2ccccc2)c(OC)c1 | -1.88% (inactive) |
| CC(=O)Nc1cccc(/C(C)=N/NC(=O)c2c(-c3ccccc3Cl)noc2C)c1 | -32.1% (inactive) |
| CCCCCOc1ccc(/C=C/C(=O)NCCc2nc3ccccc3[nH]2)cc1OC | -36.7% (inactive) |
| C=CCNCCCCOc1ccccc1 | -29.1% (inactive) |
| CC(=O)Nc1ccc(S(=O)(=O)N2CCN(c3ccc([N+](=O)[O-])c(NCCN4CCOCC4)c3)CC2)cc1 | -27.6% (inactive) |
| CCCCNC(=O)CCn1c(=O)c2ccccc2n(Cc2cc(C)ccc2C)c1=O | -41.6% (inactive) |
| Cc1nc2ccccc2n1CC(=O)N/N=C/c1cccs1 | -17.2% (inactive) |
| COc1ccc(C/C(C)=N/NC(=O)c2cc(C)oc2C)cc1 | -13.9% (inactive) |
| O=C(NNC(=O)c1cc2c(s1)CCCC2)c1ccccc1 | -2.47% (inactive) |
| Cc1cc(C)cc(C(=O)NC(=S)Nc2ccc3[nH]c(=O)[nH]c3c2)c1 | -11.9% (inactive) |
| COc1cc(/C=N/NC(=O)c2ccccc2)ccc1OS(=O)(=O)c1ccccc1 | -12.8% (inactive) |
| C=CCNC(=S)NNC(=O)COc1c(Cl)cc(Cl)cc1Cl | -25.1% (inactive) |
| CC1=CC(=C(C#N)c2nc3ccccc3s2)C=C(C)N1c1ccc(F)cc1F | 79.4% (active) |

| Structure (SMILES) | inhibition |
| --- | --- |
| C[n+]1ccccc1C1CCCC/C1=N\Nc1ccc([N+](=O)[O-])cc1[N+](=O)[O-] (stereo not drawn) | 3.63% (inactive) |
| CCOC(=O)CN1C(=O)N[C@@H](c2ccc(Br)cc2)C(C(C)=O)=C1C | -19.8% (inactive) |
| CCCCN=C1C([N+](=O)[O-])=CC=C2C1=NC1(CCCCC1)N2O | -23.5% (inactive) |
| CC1(c2cccc([N+](=O)[O-])c2)CC(C)(C)N(C(=O)c2ccccc2)c2ccccc21 (stereo not drawn) | -13.3% (inactive) |
| Cc1cccc(N2C(=O)SC(SC(=Nc3ccccc3)Nc3ccccc3)C2=O)c1 (stereo not drawn) | -18.8% (inactive) |
| CCOC(=O)/C=C/C(=O)OCC(=O)NC(c1ccccc1)c1ccccc1 | -29% (inactive) |
| COc1ccc(-c2cc(C(F)(F)F)nc(SCC(=O)Nc3ccc4c(c3)OCO4)n2)cc1OC | -21.2% (inactive) |
| Cc1nonc1C(=O)N/N=C/c1ccc(O)cc1 | -21.7% (inactive) |
| COC(=O)c1sc(N)c(C(=O)OC)c1COC(=O)CNS(=O)(=O)c1ccc(C)cc1 | -21.7% (inactive) |
| CCN1CCC2(CC1)N=C(c1ccc(F)cc1)C(=S)N2C(=O)c1ccc(C)cc1 | 77.9% (active) |
| C/C(=N\NC(=O)CSc1nc2ccccc2c(=O)n1-c1ccccc1C)c1cccs1 | -17% (inactive) |
| CCC(=O)Nc1c(C)n[nH]c1C | -26.6% (inactive) |
| COC1=CCC2([N+](=O)[O-])CN(CC(=O)O)CC1([N+](=O)[O-])C2 (stereo not drawn) | -24.9% (inactive) |
| N#Cc1ccc(C(=O)Nc2nc(-c3cccs3)c(C(=O)C(F)(F)F)s2)cc1 | -10.1% (inactive) |
| COc1cc(/C=N/NC(=O)CCc2n[nH]c(=O)[nH]c2=O)ccc1O | -11.1% (inactive) |
| O=C(COC(=O)Cc1ccc(Br)cc1)Nc1c(F)c(F)c(F)c(F)c1F | -9.87% (inactive) |
| COc1ccc2oc(-c3cccc(NC(=O)CSc4ccc(Cl)cc4)c3)nc2c1 | -28.2% (inactive) |
| Cc1ccc(S(=O)(=O)N(NC2=NS(=O)(=O)c3ccccc32)C(=O)c2ccccc2)cc1 | -28.4% (inactive) |
| O=C(NC(=S)Nc1cc(C(F)(F)F)ccc1N1CCOCC1)c1ccc(-c2cccc(Cl)c2)o1 | -11.4% (inactive) |
| CCc1ccc(NC(=O)C(C)OC(=O)/C=C/c2cccc([N+](=O)[O-])c2)cc1 (stereo not drawn) | -14.1% (inactive) |
| COC(=O)NNC(=O)C1CCC(C)CC1 (stereo not drawn) | -19.5% (inactive) |
| CCn1c(C(C)NC(=O)c2ccc(C)cc2)n[nH]c1=S (stereo not drawn) | -41.3% (inactive) |

| Structure (SMILES) | inhibition |
| --- | --- |
| COCCNC(=O)c1ccccc1NS(=O)(=O)c1ccc(C)c([N+](=O)[O-])c1 | -4.7% (inactive) |
| Cc1ccc(C(=O)Oc2coc(CSc3nnc(NC(=O)c4cccs4)s3)cc2=O)cc1C | 0.04% (inactive) |
| CC(C)C(=O)Nc1ccc(C(=O)NNC(=O)c2cccs2)cc1 | -18.7% (inactive) |
| COc1cc(C(=S)NC2CCCCC2)ccc1O | -30.2% (inactive) |
| COCCCN(C(=S)Nc1c(C)cc(C)cc1C)C(C)c1ccncc1 (stereo not drawn) | -22.6% (inactive) |
| CCNC(=S)N1CCC(c2nc3cc(C)c(C)cc3[nH]2)CC1 | -17.7% (inactive) |
| Cc1cc([N+](=O)[O-])nn1CC(=O)Nc1ccc(Cc2ccncc2)cc1 | -27.8% (inactive) |
| CN(C)CCNC(=O)Cc1ccc([N+](=O)[O-])cc1 | -24.9% (inactive) |
| Cc1ccc(NC(=O)CN(C)Cc2ccc(F)cc2)c([N+](=O)[O-])c1 | -24.9% (inactive) |
| C/C(=N\NC(=O)CCn1nc(C)cc1C)C(C)(C)C | -8.98% (inactive) |
| Cc1ccc(C(=O)N(CN2CCCC2=O)c2ccc(F)cc2)cc1 | -41.7% (inactive) |
| Cc1ccc(N(C(=O)c2ccc(CN3CCOCC3)o2)C(C(=O)NCCC(C)C)c2cccs2)c(C)c1 (stereo not drawn) | -6.18% (inactive) |
| COc1ccc(OCC(=O)Nc2cc(C)c(Cl)cc2OC)c([N+](=O)[O-])c1 | -16.9% (inactive) |
| COc1ccccc1-c1nnc(NC(=O)c2ccc3ncsc3c2)o1 | -9.55% (inactive) |
| COc1cccc2c1CCC(NC(C)=O)C2=O (stereo not drawn) | -4.91% (inactive) |
| CC(C)CNC(=O)COC(=O)c1ccccc1OCC(=O)Nc1ccc(Br)cc1 | -23.1% (inactive) |
| O=C(OCc1ccc(Br)cc1)c1cccc(-c2nnc(-c3ccccc3)o2)c1 | -11.6% (inactive) |
| O=C(NCCOc1ccccc1Cl)C(=O)Nc1ccccc1 | -35.1% (inactive) |
| CC(NC(=O)C(=O)NN=C1CCC(C(C)(C)C)CC1)c1ccccc1 (stereo not drawn) | -22% (inactive) |
| Nc1nnc(SCC(=O)OCc2ccc(Cl)c(Cl)c2)s1 | -17.1% (inactive) |
| Cc1ccc(N(C(=O)C(F)(F)F)C(C(=O)NC2CCCCC2)c2ccncc2)cc1C (stereo not drawn) | -8.07% (inactive) |
| Cc1ccc(N(Cc2cc3ccccc3[nH]c2=O)C(=O)c2cccs2)cc1 | -10.8% (inactive) |
